Only some compounds are listed: those with a hit (about 11% of all), similar ones and a draw of the others.
IMPase inh – membrane-permeable compound that blocks inositol monophosphatase; CHO-M1 cells, IP1 accumulation, HTRF TR-FRET ratio; 120,000 tested, under 10 active; P97697; inhibition (IP1 accumulation), % at 46.1 µM; active means well fitted curve in the direction sought with a large enough effect in the signal ratio, not every such curve was filed as active; inconclusive means small, poorly fitted or top-dose-only effect, or a change in a side signal; inactive means no such curve, though single readings can be large or run the other way; the % refers to the signal ratio;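 further: cells stimulated with carbachol in lithium chloride buffer; higher means more IMPase inhibition seen as more IP1 and lower FRET ratio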
Target sequence (P97697 whole entry, looked up): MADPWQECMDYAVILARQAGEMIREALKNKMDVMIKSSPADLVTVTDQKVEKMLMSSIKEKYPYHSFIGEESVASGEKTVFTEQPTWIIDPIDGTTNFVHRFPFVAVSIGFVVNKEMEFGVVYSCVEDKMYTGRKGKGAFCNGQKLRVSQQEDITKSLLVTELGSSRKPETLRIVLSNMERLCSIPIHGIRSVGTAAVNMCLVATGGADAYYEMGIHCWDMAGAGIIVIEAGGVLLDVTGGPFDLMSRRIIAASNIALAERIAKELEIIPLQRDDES
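The IP-One HTRF competitive assay in carbachol-stimulated CHO-M1 cells quantifies cellular IP1. Compounds spanned up to 46 uM final, and activity is expressed as AC50 from concentration-response fits of the ratio and donor data.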
HPGD block – blocks human HPGD enzyme activity; P15428; purified HPGD, NADH fluorescence kinetic, PGE2 substrate; Potency, µM, hits mostly inhibitors; actives 4.3% (n = 150,000); AID 894; active means well fitted inhibition curve with a large enough effect, not every such curve was filed as active; inconclusive means small, poorly fitted or top-dose-only effect, or another doubt; inactive means no such curve, though single readings can be large or run the other way
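20 nM HPGD preincubated 15 min at room temperature with compound in 50 mM Tris-HCl pH 8, 0.01% Tween 20. Started with 1 mM NAD+ and 30 uM prostaglandin E2; NADH fluorescence (360/450 nm) read 5 times over 30-s intervals, last minus first.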
IMPase Li inh – cell-permeable IMPase inhibitors with lithium potentiation; CHO-M1 cells, IP1 TR-FRET (IP-One), carbachol + lithium; Potency, µM (highest dose often 59.4 µM), actives largely listed as inhibitors; actives 0.35% (n = 210,000); AID 1457;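 further: IP1 builds up when IMPase is blocked and the TR-FRET signal falls; nearly all actives have a fitted effect of over 50% in size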
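Lithium-sensitised IP1 accumulation assay; M1-expressing CHO cells treated 30 min at 37C with compound. Competitive antibody detection by time-resolved FRET followed a 10 min room-temperature lysis step.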
ALDH1A1 block – inhibitors of human aldehyde dehydrogenase 1A1 | Potency, µM (titrated, usually from 75.3 µM), actives largely listed as inhibitors | AID 1030 | Purified ALDH1A1, NADH fluorescence, propionaldehyde substrate | P00352 | actives 7.3% (n = 220,000); active means well fitted inhibition curve with a large enough effect, not every such curve was filed as active; inconclusive means small, poorly fitted or top-dose-only effect, or another doubt; inactive means no such curve, though single readings can be large or run the other way
NPSR antag – antagonists of human neuropeptide S receptor cAMP signaling. Q6W5P4. CHO-NPSR cells, cAMP TR-FRET, antagonist mode. Potency, µM (series often up to 38.3 µM), most hits filed as inhibitors. actives 1% (n = 220,000). AID 1461; further: nearly all actives have a fitted effect of over 50% in size
Target sequence (Q6W5P4 whole entry, looked up): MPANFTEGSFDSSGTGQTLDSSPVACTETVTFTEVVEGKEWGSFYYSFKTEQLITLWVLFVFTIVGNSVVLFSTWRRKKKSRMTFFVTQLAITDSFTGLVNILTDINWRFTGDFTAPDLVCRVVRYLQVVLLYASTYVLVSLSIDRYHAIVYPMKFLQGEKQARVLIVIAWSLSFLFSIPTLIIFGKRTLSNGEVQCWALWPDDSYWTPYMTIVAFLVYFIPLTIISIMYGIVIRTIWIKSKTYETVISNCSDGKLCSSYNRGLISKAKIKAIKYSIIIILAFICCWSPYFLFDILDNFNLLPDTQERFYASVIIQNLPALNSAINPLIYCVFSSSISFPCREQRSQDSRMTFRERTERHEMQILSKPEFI
PNC assembly inh – inhibitors of perinucleolar compartment assembly. PC3M PTB-GFP, PNC prevalence imaging, 16 h; active compounds read low. activity change (PNC), negative = inhibition, % at 10 µM. actives 3.1% (n = 140,000);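 active means readout at or below -70, meaning at least 70% loss of cells showing the perinucleolar compartment, a nuclear body marking cancer cells; inconclusive means readout between -30 and a set limit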
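PC3M cells stably expressing PTB-GFP, 750–1000 cells/well, treated 16 h at 37 °C with compound (23 nl of library stock), in duplicate. After paraformaldehyde fixation and Hoechst stain, imaged at 20x; PNC prevalence scored by image analysis.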
A number is an active result. Unless noted, the call rests on the fitted dose curve; in most records, active means well fitted curve in the direction sought with a large enough effect; inconclusive means small, poorly fitted or top-dose-only effect, or another doubt; inactive means no such curve, though single readings can be large; an effect the other way counts as inactive or inconclusive.

What do the screens show for `CC1Cc2ccccc2N1C(=O)CN(C)S(=O)(=O)c1cccc2cccnc12` (centres undefined)?
IMPase inh: inactive; HPGD block: inactive; IMPase Li inh: inactive; ALDH1A1 block: inactive; NPSR antag: inactive; PNC assembly inh: inactive

Results for Cc1ccc(Cn2c(N3CCCCCC3)nc3c2c(=O)[nH]c(=O)n3C)cc1 ?
IMPase inh: inactive; HPGD block: inactive; IMPase Li inh: inactive; ALDH1A1 block: 1.6µM; NPSR antag: inactive; PNC assembly inh: inactive

What do the screens show for `NC(=O)[C@@H]1CCCNc2c(F)cc([N+](=O)[O-])cc2C(=O)N[C@@H](CO)C(=O)N[C@@H](Cc2ccc(O)cc2)C(=O)N1`?
HPGD block: inactive; IMPase Li inh: inactive; ALDH1A1 block: inactive; NPSR antag: inactive; PNC assembly inh: inconclusive

What do the screens show for `COc1ccc(Oc2ncc3nc(-c4ccc(F)cc4)c(=O)n(C[C@H]4CCCO4)c3n2)cc1`?
IMPase Li inh: inactive; ALDH1A1 block: inactive

Results for COc1ccc(CNc2ccc(-c3ccccc3OC)nn2)cc1 ?
IMPase inh: inactive; HPGD block: 15.8µM; IMPase Li inh: inactive; ALDH1A1 block: inactive; NPSR antag: inactive; PNC assembly inh: inconclusive

How did CC(=O)Oc1ccc(N(C(C)=O)S(=O)(=O)c2cccs2)c2ccccc12 do in these assays?
IMPase inh: inactive; HPGD block: inactive; IMPase Li inh: inactive; ALDH1A1 block: 5µM; NPSR antag: inactive; PNC assembly inh: -82

How did CCCCN1C(=O)/C(=C/C=C2\Oc3ccccc3N2CC)SC1=S do in these assays?
IMPase Li inh: inactive; ALDH1A1 block: inconclusive; NPSR antag: inactive

How did c1ccc(CNC2=NCCCC2)cc1 do in these assays?
IMPase inh: inactive; ALDH1A1 block: inactive; NPSR antag: inactive; PNC assembly inh: inactive

Results for Cc1ccc(-c2cc(C(=O)NC3=NCCS3)c3cc(Br)ccc3n2)o1 ?
IMPase inh: inactive; HPGD block: 2.5µM; IMPase Li inh: inconclusive; ALDH1A1 block: 0.11µM; NPSR antag: inconclusive; PNC assembly inh: inactive

What do the screens show for `CC(=O)Nc1ccc(O)c(-c2nc3ccccc3s2)c1`?
IMPase Li inh: inactive; ALDH1A1 block: inactive; NPSR antag: inactive

How did CC1CCCN1CC#CC(O)(c1ccccc1)c1ccccc1 (centres undefined) do in these assays?
NPSR antag: inactive

Results for CN1CCN(C(=O)c2ccc(-n3cccc3)cc2)CC1 ?
IMPase inh: inactive; HPGD block: 14.1µM; IMPase Li inh: inactive; ALDH1A1 block: inactive; NPSR antag: inactive; PNC assembly inh: inconclusive

Results for COC(=O)C1=C(C)OC(N)=C(C#N)C1c1ccc(OC)c(OC)c1OC (centres undefined) ?
IMPase inh: inactive; HPGD block: inactive; IMPase Li inh: inactive; ALDH1A1 block: inactive; NPSR antag: inactive; PNC assembly inh: inconclusive

What do the screens show for `CCOC(=O)/C(=N/Nc1ccc(C)cc1)S(=O)(=O)c1ccc(Cl)cc1`?
IMPase inh: inactive; HPGD block: inactive; IMPase Li inh: inactive; ALDH1A1 block: inconclusive; NPSR antag: inconclusive; PNC assembly inh: inactive

What do the screens show for `COc1ccccc1C(=O)Nc1nc2ccc(S(C)(=O)=O)cc2s1`?
HPGD block: inconclusive; IMPase Li inh: 10µM; ALDH1A1 block: inconclusive; NPSR antag: inconclusive; PNC assembly inh: inactive

Results for CCOC(=O)c1ccc(N2C(=O)CC(N3CCCC(C)C3)C2=O)cc1 (centres undefined) ?
IMPase inh: inactive; HPGD block: inactive; IMPase Li inh: inactive; ALDH1A1 block: 3.2µM; NPSR antag: inactive; PNC assembly inh: inactive

How did COc1ccc(CNC(=O)COC(=O)CC2CCCC2)cc1 do in these assays?
HPGD block: inactive; IMPase Li inh: inactive; ALDH1A1 block: 7.9µM; NPSR antag: inactive; PNC assembly inh: inactive

Results for Cc1ccc(S(=O)(=O)NCCCCCC(=O)N(C)C)cc1 ?
IMPase inh: inactive; HPGD block: inactive; IMPase Li inh: inactive; ALDH1A1 block: inconclusive; NPSR antag: inactive; PNC assembly inh: inactive

Results for COc1ccc(/C=C2\SC(=O)N=C2N)cc1 ?
HPGD block: inactive; IMPase Li inh: inactive; ALDH1A1 block: inactive; NPSR antag: inactive; PNC assembly inh: -104.5

Results for CC(/C=N/n1c(-c2ccccc2)n[nH]c1=S)=C\c1ccco1 ?
IMPase inh: inactive; HPGD block: inconclusive; IMPase Li inh: inactive; ALDH1A1 block: inconclusive; NPSR antag: inactive; PNC assembly inh: inactive

Results for O=C(COc1ccccc1)NNC(=S)NC(=O)c1ccccc1 ?
IMPase Li inh: inactive; ALDH1A1 block: 22µM; NPSR antag: inactive

How did COc1ccc(-n2c(O)c(/C=N/Nc3nc(C)cc(C)n3)c3ccccc3c2=O)cc1OC do in these assays?
IMPase Li inh: inactive; ALDH1A1 block: 0.79µM; NPSR antag: inactive

How did COC(=O)C1=C(C(=O)OC)N2C=CC=CC2(C)C(C(=O)OC)=C1C(=O)OC (centres undefined) do in these assays?
HPGD block: 35µM; IMPase Li inh: inactive; ALDH1A1 block: inactive; NPSR antag: inactive; PNC assembly inh: inconclusive

What do the screens show for `CN(C)S(=O)(=O)c1cccc(NC(=O)c2ccc(Sc3nncn3C)c([N+](=O)[O-])c2)c1`?
IMPase Li inh: inactive; ALDH1A1 block: 0.562µM; NPSR antag: inactive

What do the screens show for `Cc1ccc(NC(=O)Cn2nc(C(F)(F)F)c3c2CCC3)cc1C`?
IMPase inh: inactive

What do the screens show for `C=CCn1c(SCc2cc(C(C)=O)ccc2OCC)nc2ccccc2c1=O`?
HPGD block: inactive; IMPase Li inh: inactive; ALDH1A1 block: 2.2µM; NPSR antag: inactive; PNC assembly inh: inconclusive

Results for CC(C)c1[nH]nc2c1C(C(C)C)C(C#N)=C(N)O2 (centres undefined) ?
IMPase inh: inactive; HPGD block: inactive; IMPase Li inh: inactive; ALDH1A1 block: inactive; NPSR antag: inactive; PNC assembly inh: inconclusive

What do the screens show for `CC(C)(C)NC(=O)COC(=O)c1ccc(Cl)cc1O`?
IMPase Li inh: inactive; ALDH1A1 block: inactive; NPSR antag: inactive

Results for O=C(Cn1cnc2c(nnn2Cc2ccc(F)cc2)c1=O)NCc1ccco1 ?
IMPase inh: inactive; HPGD block: 15.8µM; IMPase Li inh: inactive; ALDH1A1 block: inactive; NPSR antag: inactive; PNC assembly inh: inactive

What do the screens show for `Cc1c(Cl)ccc2c(C(=O)NCCN3CCCCC3)cc(-c3ccccn3)nc12`?
IMPase Li inh: inactive; ALDH1A1 block: inactive; NPSR antag: inconclusive

How did CC(C)OC(=O)CCCNc1ccc([N+](=O)[O-])cc1[N+](=O)[O-] do in these assays?
IMPase inh: inactive; HPGD block: inactive; IMPase Li inh: inactive; ALDH1A1 block: inconclusive; NPSR antag: inactive; PNC assembly inh: inactive

What do the screens show for `CCN(CC)c1ccc(NC(=O)CCS(=O)(=O)c2cccc3nsnc23)c(C)c1`?
IMPase Li inh: inactive; ALDH1A1 block: 28µM; NPSR antag: inactive

Source: PubChem
